# Screening results as filed in PubChem BioAssay.
# This excerpt belongs to a sample that is enriched for hits.
# p53ts 32C kill: kills p53ts cells at the permissive temperature. H1299-p53A138V at 32C, ATP luminescence viability, 24 h. Potency, µM (doses to about 46.1 µM), for inactives: at the highest dose activity change, negative = cytotoxicity, actives largely listed as cytotoxic. 130,000 compounds, 0.93% hits;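 further: potency means the concentration at half of the fitted maximal effect; 0% = DMSO and -100% = full killing by reference compound; nearly all actives have a fitted effect of over 55% in size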
#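 Cells: H1299 p53ts (A138V), 600/well, pre-incubated 16–30 h at 37C. Cpd up to 46 uM, 24 h, 32C. Readout: ATPlite luminescence, 20 min RT. Normalization: DMSO vs tamoxifen 100 uM. AC50 by Hill equation.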
# Peg3 imprint: genomic imprint erasure induction. mouse ES Peg3-LacZ reporter, beta-gal luminescence, 40 h. Potency, µM (series often up to 60.7 µM), for inactives: top-dose activity change, positive = activation, hits mostly activators. 110,000 compounds, 0.02% hits. AID 1948; further: potency means the concentration at half of the fitted maximal effect
#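 Imprint erasure is scored as LacZ activity from the silenced maternal Peg3 allele in feeder-free female ES cells cultured 40 h with LIF. Luminescence is normalized to in-plate negative controls and fitted to the Hill equation.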
# IkB signaling: inhibitors of IkB signaling in ABC-DLBCL cells | ABC-DLBCL IkBa-CBG/CBR dual luciferase ratio, 4 h; response scale: scaled: untreated 0%, proteasome inhibitor 100% | Potency, µM (doses to about 57.1 µM), for inactives: at the highest dose IkBa stabilization activation | 110,000 compounds, 0.04% hits | AID 445; active means well fitted curve in the direction sought with a large enough effect in the signal ratio, not every such curve was filed as active; inconclusive means small, poorly fitted or top-dose-only effect, or a change in a side signal; the % refers to the signal ratio;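 further: potency means the concentration at half of the fitted maximal effect; the direction sought is a rising ratio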
#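 Curves were fitted separately to fusion (green), unfused (red) and ratio luminescence, then classed by r2, magnitude and activity. Cells: OCI-Ly3, 4 h compound plus doxycycline at 37C; 10 uM MG-132 defined full response.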
# IMPase inh: membrane-permeable compound that blocks inositol monophosphatase | P97697 | CHO-M1 cells, IP1 accumulation, HTRF TR-FRET ratio | inhibition (IP1 accumulation), % at 46.1 µM | 120,000 tested, under 10 active; active means well fitted curve in the direction sought with a large enough effect in the signal ratio, not every such curve was filed as active; inconclusive means small, poorly fitted or top-dose-only effect, or a change in a side signal; inactive means no such curve, though single readings can be large or run the other way; the % refers to the signal ratio;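 further: cells stimulated with carbachol in lithium chloride buffer; plate controls were DMSO basal wells for no effect and reference inhibitor wells for full effect; higher means more IMPase inhibition seen as more IP1 and lower FRET ratio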
# Target sequence (P97697 whole entry, looked up): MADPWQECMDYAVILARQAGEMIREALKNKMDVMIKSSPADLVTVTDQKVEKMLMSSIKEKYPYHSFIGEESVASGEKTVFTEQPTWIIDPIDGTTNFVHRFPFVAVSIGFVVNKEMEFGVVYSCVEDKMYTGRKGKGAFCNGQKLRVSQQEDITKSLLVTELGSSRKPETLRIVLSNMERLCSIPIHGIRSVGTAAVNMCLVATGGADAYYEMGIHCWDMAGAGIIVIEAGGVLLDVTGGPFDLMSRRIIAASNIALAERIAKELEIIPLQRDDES
#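 Elevated IP1 in lysates lowers TR-FRET signal (665/620 ratio and 620 channel reported). Cells were CHO-M1, given carbachol (50 uM as added) plus 50mM LiCl, pH 7.4, 30 min, 37C; compounds titrated up to 46 uM; AC50 by Hill equation.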
# p53ts 39C kill: p53ts cell cytotoxicity, nonpermissive temperature; H1299-p53A138V viability at 39C, ATP luminescence, 24 h; Potency, µM (titrated, usually from 46.1 µM), for inactives: at the top dose activity change, negative = cell killing, most hits filed as cytotoxic; AID 902; 130,000 compounds, 1.5% hits; further: potency means the concentration at half of the fitted maximal effect; on the % scale 0 is the no-effect control and ±100 the full control effect; nearly all actives have a fitted effect of over 55% in size
# FLuc inh: blocks Photinus pyralis firefly luciferase activity. purified firefly luciferase, luminescence, 8 min. Potency, µM (titrated, usually from 57.1 µM), inactives show at the highest dose activity change, negative = inhibition, hits mostly inhibitors. 72,000 compounds, 2.2% hits; further: potency means the concentration at half of the fitted maximal effect; on the % scale 0 is the no-effect control and ±100 the full control effect; nearly all actives have a fitted effect of over 40% in size
# Target sequence (P08659 whole entry, looked up): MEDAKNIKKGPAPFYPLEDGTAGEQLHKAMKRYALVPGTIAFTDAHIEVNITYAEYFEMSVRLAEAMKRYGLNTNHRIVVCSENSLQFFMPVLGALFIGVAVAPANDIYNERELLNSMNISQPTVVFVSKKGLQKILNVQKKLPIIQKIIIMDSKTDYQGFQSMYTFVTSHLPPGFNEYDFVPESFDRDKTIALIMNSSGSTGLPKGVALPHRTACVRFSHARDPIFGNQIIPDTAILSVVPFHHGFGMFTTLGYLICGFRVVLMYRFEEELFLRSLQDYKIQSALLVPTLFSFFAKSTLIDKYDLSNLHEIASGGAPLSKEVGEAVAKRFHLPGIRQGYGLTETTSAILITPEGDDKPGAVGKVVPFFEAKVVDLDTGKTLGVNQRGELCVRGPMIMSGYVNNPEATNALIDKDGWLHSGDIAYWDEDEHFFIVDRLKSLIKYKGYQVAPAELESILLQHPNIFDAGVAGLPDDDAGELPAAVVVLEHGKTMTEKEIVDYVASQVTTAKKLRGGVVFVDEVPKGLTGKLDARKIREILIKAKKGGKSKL
#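 Here, luciferase activity is measured as luminescence following an 8 min room-temperature reaction at 10 uM ATP, pH 7.2. Every library sample is titrated.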
# * marks the source's active call; other numbers are inactive results; u = inconclusive; x = not tested or not shown; ! = not active in a repeat; [ ] = dose if it differs, or a comment. Unless noted, the call rests on the fitted dose curve; in most records, active means well fitted curve in the direction sought with a large enough effect; inconclusive means small, poorly fitted or top-dose-only effect, or another doubt; inactive means no such curve, though single readings can be large; an effect the other way counts as inactive or inconclusive.
SMILES,p53ts 32C kill,Peg3 imprint,IkB signaling,IMPase inh,p53ts 39C kill,FLuc inh
COc1ccccc1OCC(=O)NCC(c1ccc(Cl)cc1)N1CCCCC1 (stereo unspecified),u,-18.3%[10.9 µM],u,x,-9.5%,x
Cc1csc(NC(=O)c2cc(C)oc2C)n1,x,x,x,2.0,x,x
CCc1nnc(NC(=O)c2cccc(OC)c2)s1,12.6µM*,-62.4%,4.5%,-0.8[1.84 µM],u,-21.4%
COc1cc(COc2cc(N)c(Cl)cc2C(=O)CCC2CCN(CCNS(C)(=O)=O)CC2)cc(OC)c1,31.6µM*,-21.5%,u,3.6,31.6µM*,-0.9%
Clc1cccc(CSc2nc3ccncc3[nH]2)c1,x,x,x,1.5,x,x
Cc1csc(NC(=O)c2ccccc2O)n1,u,-68.0%,u,7.3,u,25.1µM*
Clc1ccc(C2=Nn3c(nnc3-c3n[nH]c4c3CCC4)SC2)cc1Cl,47.5%,-16.2%,5.7%,u,12.6µM*,1.4%
COC(=O)[C@@H]1C[C@@]2(O)[C@@H](O)[C@@H](O)[C@@H](O)C[C@H]2N1Cc1ccc(N2CCOCC2)cc1,8.6%,14.0%,x,x,8.2%,x
Nc1c(N=Nc2ccc(-c3ccc(N=Nc4cc(S(=O)(=O)O)c5ccccc5c4N)cc3)cc2)cc(S(=O)(=O)O)c2ccccc12,x,-11.3%,x,x,x,x
COc1ccc(-c2nc3ccccc3s2)cc1NC(=O)c1ccc(F)cc1,-13.4%,-3.9%[10.9 µM],-4.2%,x,12.6µM*,x
Cc1ccc2nc(N3CCN(c4cccc(Cl)c4)CC3)c(-n3nc(C)cc3C)nc2c1,10.9%,5.7%[10.9 µM],7.4%,7.5,-12.4%,x
C[C@H](CN(C)C)C(O)(c1ccccc1)c1ccccc1,8.4%[9.22 µM],-0.5%[10.9 µM],0.1%[11.4 µM],x,-11.1%[9.22 µM],1.2%[11.4 µM]
Fc1ccc([C@@H]2CCNC[C@H]2COc2ccc3c(c2)OCO3)cc1,u,-30.9%,x,20.0,12.6µM*,x
CCCCCCCCCC(=O)N[C@@H](CN1CCOCC1)[C@@H](O)c1ccccc1,-9.9%,x,3.6%,-0.3,u,1.0%
COc1ccc(-c2nc3cc(NC(=O)Cc4ccc(OC)c(OC)c4)ccc3o2)cc1,x,x,x,1.3,x,x
Cc1cn2c(=O)cc(COC(=O)c3cccc(NC(=O)c4ccc(C(C)(C)C)cc4)c3)nc2s1,2.51µM*,-14.6%[10.9 µM],u,x,3.16µM*,x
CCCC(=O)Nc1cccc(-c2nc3cc(C)c(C)cc3o2)c1C,2µM*,-18.8%[10.9 µM],u,-5.1,2.51µM*,x
Cc1cccc(-c2nnc(NC(=O)c3ccc(Cl)cc3)o2)c1,6.4%,0.7%,7.94µM*,-8.1,u,1.2%
Cc1ccc(CCNC(=O)CCCn2c(=O)c3ccccc3n(Cc3ccccc3C)c2=O)cc1,-8.1%,-7.3%[10.9 µM],-2.3%,x,-23.9%,x
COc1ccc(-c2cc3nc4n(c(=O)c3s2)CCOC4)cc1,x,x,x,x,x,2µM*
CC(=O)OCC(=O)[C@@]1(O)[C@H](OC(C)=O)C[C@H]2[C@@H]3CCC4=CC(=O)C=C[C@]4(C)[C@@]3(F)[C@@H](O)C[C@@]21C,x,-4.8%,x,x,x,x
Cc1nn(-c2ccccc2)c(OC(=O)C(C)C)c1Sc1ccc(Cl)cc1,u,-2.1%[10.9 µM],u,x,7.1%,x
C[C@@]12CC(=O)[C@@H]3[C@@H](CCC4=CC(=O)CC[C@]43C)[C@@H]1CC=C2CC(=O)O,2.0%[9.22 µM],-9.4%[10.9 µM],0.8%[11.4 µM],x,11.8%[9.22 µM],-1.8%[11.4 µM]
COc1cccc(C(c2sc3nc(C)nn3c2O)N2CCN(c3ccccc3F)CC2)c1 (stereo unspecified),-2.7%,9.6%,-1.5%,0.4,-0.6%,0.5%
Cc1c(NC(=O)c2cc(-n3cnnc3)ccc2Cl)cccc1-c1nc2ccccc2o1,u,-15.6%,u,0.0,-23.8%,7.94µM*
SMILES,p53ts 32C kill,Peg3 imprint,IkB signaling,IMPase inh,p53ts 39C kill,FLuc inh
O=C(O)c1cc(C(=O)C(=O)c2cc(C(=O)O)c(O)c3ccccc23)c2ccccc2c1O,2.5%[9.22 µM],13.4%[10.9 µM],0.0%[11.4 µM],x,14.7%[9.22 µM],0.7%[11.4 µM]
Nc1nnc(C(=O)c2ccccc2N)s1,15.8µM*,-2.9%,4.1%,x,u,-22.4%
CCCCOC(=O)c1cccc(NC(=O)c2cc3ccccc3o2)c1,u,-13.5%[10.9 µM],u,1.0,10µM*,x
OCc1ccc(-c2ccc(-c3ccc(CO)s3)o2)s1,x,-61.9%,x,x,x,x
Cc1ccc(C(=O)Nc2nnn(C)n2)cc1,u,-59.5%,0.5%,-3.1,u,25.1µM*
COc1ccc(Cl)cc1NC(=O)Cn1c(=O)n(Cc2ccco2)c(=O)c2ccc(C(=O)NC3CCCC3)cc21,-0.1%,-9.0%[10.9 µM],-0.4%,x,4.5%,x
Cc1ccc(-c2cc(C(=O)Nc3cnn(C(C)C)c3)no2)cc1,x,x,x,-2.2,x,x
NNC(=O)c1ccc(OCc2nc3ccccc3[nH]2)cc1,-4.8%[9.22 µM],-2.8%[10.9 µM],3.6%[11.4 µM],x,-0.6%[9.22 µM],-3.6%[11.4 µM]
c1ccc2c(c1)NC1(CCCCC1)n1c-2nc2ccccc21,u,-78.6%,8.0%,-2.7,u,12.6µM*
CCNC(=O)[C@@H]1O[C@@H](n2cnc3c(N)nc(NCCc4ccc(CCC(=O)O)cc4)nc32)[C@H](O)[C@@H]1O,12.7%,x,u,-2.8,11.3%,-7.6%
O=C1CC(c2ccc3c(c2)OCO3)Sc2nc3ccccc3n21 (stereo unspecified),12.6µM*,-30.6%,u,-1.1,12.6µM*,3.98µM*
CCc1ccc(-c2cn3nc(CC)sc3n2)cc1,12.6µM*,-12.4%[10.9 µM],73.1%,x,6.31µM*,x
COc1ccc(/C=C/C(=O)Nc2cccc(F)c2)cc1,10µM*,-44.1%[10.9 µM],u,10.4,7.94µM*,x
Cc1ccc(-n2ncc(C(=O)NCCN3CCCC3)c2C2CCN(C(=O)OC(C)(C)C)CC2)cc1,-9.8%,-10.4%[10.9 µM],-0.7%,x,-17.3%,x
O=C1C(c2ccc(F)cc2)N(Cc2ccc3c(c2)OCO3)C(=O)CN1C1CCCCCC1 (stereo unspecified),x,x,x,11.2,x,x
CN1C[C@H](C(=O)N[C@]2(C)O[C@@]3(O)[C@H]4CCCN4C(=O)[C@@H](Cc4ccccc4)N3C2=O)C[C@H]2c3cccc4[nH]cc(c34)C[C@@H]21,x,x,0.6%[11.4 µM],x,x,2.1%[11.4 µM]
COc1cccc(N2CC(NC(=O)Cc3cccs3)CC2=O)c1 (stereo unspecified),4.6%,u,3.6%,x,2.3%,x
COc1cccc(NC(=O)Cn2c(SCC(=O)N3CCOCC3)nc3ccccc32)c1,-12.6%,-5.7%,0.1%,7.3,0.2%,0.1%
CCC1CCCCN1C(=O)CSc1nc2c([nH]c3ccccc32)c(=O)n1-c1ccc(OC)cc1 (stereo unspecified),-0.8%,10.8%[10.9 µM],u,x,-29.5%,x
